According to the supplement of paper PMC11732987, “Enantioselective OTUD7B fragment discovery through chemoproteomics screening and high-throughput optimisation” (Communications Chemistry, 2025):

What was measured:
Experiment in all cases: log2 ratio of Biotin-Ahx-Ub-VS probe labelling (fragment/DMSO); higher = less target engagement (more negative = stronger competition), active = hit call of the paper (q ≤ 0.05, log2 ratio ≤ -1)
Settings in all cases: compound concentration: 200 uM; treatment time: 3 h
USP9X = USP9X (UniProt Q93008)
Outline: (§1)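 Using Biotin-Ahx-Ub-VS at 0.5 µM final for 1 h, DUBs were labelled in HEK293T lysate (495 µg per sample) that had first been treated in triplicate with fragment at 200 µM or vehicle for 3 h. NeutrAvidin enrichment, LysC and trypsin digestion and diaPASEF LC-MS/MS followed. Spectronaut label-free quantities were global-median-normalised. Values are average log2 fragment/vehicle ratios by unpaired t-test, using proteins with ≥2 unique peptides.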

UniProt O00487 = target: UniProt O00487
Sequence of UniProt O00487 (O00487 whole entry): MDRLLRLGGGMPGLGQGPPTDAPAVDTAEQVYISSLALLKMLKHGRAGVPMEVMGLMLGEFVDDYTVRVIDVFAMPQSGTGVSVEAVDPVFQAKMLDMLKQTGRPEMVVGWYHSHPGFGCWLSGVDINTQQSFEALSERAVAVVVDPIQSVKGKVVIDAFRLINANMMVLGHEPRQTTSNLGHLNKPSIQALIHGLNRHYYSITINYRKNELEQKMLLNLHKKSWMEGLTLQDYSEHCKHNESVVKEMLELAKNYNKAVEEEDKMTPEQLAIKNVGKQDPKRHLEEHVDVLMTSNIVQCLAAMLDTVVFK
Outline: as §1

UniProt O00507 = target: UniProt O00507
Sequence of UniProt O00507 (O00507 whole entry): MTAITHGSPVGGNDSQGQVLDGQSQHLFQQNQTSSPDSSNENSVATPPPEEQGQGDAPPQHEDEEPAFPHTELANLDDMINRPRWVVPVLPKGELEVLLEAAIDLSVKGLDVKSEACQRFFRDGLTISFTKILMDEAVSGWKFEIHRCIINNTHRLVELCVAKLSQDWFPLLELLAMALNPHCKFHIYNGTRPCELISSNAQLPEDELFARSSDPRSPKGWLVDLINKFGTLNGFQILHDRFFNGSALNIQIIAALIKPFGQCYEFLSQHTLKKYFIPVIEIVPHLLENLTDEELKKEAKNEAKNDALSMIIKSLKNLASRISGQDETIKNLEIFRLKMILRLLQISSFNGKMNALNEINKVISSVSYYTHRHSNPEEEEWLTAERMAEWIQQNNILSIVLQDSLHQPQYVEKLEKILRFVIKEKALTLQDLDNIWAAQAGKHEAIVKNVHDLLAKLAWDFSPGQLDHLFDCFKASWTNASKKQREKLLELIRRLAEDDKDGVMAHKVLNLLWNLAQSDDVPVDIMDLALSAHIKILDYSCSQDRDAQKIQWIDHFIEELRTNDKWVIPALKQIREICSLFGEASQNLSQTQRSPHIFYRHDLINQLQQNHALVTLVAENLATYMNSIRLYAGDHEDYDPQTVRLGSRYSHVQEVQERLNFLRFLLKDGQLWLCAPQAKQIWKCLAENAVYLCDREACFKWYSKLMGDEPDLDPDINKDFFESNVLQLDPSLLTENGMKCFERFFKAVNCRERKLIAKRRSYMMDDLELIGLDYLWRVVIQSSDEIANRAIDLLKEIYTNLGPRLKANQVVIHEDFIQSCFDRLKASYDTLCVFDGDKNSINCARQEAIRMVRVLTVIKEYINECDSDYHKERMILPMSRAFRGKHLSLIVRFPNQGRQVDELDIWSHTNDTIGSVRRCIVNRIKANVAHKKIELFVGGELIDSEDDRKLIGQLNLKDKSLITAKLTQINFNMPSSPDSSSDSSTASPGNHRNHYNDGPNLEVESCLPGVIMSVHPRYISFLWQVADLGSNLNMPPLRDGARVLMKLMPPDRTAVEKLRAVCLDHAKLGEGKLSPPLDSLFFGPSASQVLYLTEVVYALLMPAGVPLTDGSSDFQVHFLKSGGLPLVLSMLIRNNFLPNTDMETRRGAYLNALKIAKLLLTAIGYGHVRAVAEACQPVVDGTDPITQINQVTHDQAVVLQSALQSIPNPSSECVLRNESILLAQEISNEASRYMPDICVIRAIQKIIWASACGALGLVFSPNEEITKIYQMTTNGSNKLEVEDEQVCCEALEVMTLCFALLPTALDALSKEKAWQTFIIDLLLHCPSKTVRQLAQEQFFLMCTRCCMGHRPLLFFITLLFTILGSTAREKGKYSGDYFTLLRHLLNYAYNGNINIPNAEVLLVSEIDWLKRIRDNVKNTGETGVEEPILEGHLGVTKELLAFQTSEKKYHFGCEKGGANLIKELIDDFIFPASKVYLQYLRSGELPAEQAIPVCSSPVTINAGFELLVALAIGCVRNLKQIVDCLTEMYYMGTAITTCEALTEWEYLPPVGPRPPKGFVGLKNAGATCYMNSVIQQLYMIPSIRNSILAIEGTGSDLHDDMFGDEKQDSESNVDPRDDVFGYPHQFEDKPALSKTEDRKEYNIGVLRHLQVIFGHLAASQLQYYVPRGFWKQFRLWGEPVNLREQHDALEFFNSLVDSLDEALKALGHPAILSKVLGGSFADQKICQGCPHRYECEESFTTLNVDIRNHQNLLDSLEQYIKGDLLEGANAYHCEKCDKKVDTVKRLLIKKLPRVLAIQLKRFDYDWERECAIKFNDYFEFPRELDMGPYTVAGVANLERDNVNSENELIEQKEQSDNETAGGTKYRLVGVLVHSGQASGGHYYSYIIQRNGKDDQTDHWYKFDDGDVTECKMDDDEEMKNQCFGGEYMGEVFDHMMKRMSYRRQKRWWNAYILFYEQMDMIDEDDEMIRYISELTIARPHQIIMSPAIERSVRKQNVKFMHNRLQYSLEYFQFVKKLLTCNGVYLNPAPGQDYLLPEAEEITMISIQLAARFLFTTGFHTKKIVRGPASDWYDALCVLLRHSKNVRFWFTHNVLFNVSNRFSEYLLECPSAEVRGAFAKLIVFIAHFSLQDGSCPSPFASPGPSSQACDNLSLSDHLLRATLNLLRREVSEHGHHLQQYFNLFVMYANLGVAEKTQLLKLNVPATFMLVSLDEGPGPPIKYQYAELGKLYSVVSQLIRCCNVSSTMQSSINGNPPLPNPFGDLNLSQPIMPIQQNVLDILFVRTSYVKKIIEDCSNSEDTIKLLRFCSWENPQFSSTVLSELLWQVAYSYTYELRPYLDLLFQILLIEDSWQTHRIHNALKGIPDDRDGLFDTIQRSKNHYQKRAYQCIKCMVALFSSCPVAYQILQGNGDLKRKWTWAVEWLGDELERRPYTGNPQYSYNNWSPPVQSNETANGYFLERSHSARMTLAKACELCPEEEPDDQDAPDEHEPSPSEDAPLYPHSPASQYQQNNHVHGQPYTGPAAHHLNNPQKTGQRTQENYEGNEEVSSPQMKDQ
Outline: as §1

UniProt P51784 = target: UniProt P51784
Sequence of UniProt P51784 (P51784 whole entry): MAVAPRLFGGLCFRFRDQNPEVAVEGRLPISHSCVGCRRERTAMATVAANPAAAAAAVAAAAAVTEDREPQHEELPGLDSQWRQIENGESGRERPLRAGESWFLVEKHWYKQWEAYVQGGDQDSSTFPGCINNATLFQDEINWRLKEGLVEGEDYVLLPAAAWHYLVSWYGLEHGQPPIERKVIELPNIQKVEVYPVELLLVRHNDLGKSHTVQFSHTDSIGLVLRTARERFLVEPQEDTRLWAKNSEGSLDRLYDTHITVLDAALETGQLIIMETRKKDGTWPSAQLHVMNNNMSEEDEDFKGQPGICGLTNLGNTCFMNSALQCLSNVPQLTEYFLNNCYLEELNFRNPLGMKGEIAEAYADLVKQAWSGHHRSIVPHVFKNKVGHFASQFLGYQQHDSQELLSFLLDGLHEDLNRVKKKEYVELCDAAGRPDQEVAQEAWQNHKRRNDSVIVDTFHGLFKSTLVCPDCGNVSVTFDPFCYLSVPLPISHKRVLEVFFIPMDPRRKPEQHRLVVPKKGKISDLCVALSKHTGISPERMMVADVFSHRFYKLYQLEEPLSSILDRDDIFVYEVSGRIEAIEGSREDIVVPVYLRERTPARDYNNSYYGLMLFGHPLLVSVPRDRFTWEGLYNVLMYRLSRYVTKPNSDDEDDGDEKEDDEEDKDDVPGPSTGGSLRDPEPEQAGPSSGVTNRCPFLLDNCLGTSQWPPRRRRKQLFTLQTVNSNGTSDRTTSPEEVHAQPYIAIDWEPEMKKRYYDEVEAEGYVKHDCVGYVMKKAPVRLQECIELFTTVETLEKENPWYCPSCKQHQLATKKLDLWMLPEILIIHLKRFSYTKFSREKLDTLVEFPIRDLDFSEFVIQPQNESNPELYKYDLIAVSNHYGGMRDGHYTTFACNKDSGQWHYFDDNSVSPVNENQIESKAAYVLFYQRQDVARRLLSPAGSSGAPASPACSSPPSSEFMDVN
Outline: as §1

UniProt Q5T2D3 = target: T1, UniProt Q5T2D3
T1 sequence (whole entry): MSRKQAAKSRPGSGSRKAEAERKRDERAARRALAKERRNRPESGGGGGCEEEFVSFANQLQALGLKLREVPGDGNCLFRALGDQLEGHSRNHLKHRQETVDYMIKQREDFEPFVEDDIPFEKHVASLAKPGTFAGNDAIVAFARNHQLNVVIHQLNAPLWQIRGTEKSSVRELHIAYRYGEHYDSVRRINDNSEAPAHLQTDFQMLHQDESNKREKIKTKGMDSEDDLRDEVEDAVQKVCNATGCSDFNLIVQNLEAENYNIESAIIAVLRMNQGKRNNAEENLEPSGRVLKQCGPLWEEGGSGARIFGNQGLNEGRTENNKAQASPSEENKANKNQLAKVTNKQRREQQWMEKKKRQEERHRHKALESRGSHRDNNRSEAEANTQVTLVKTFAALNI
Outline: as §1

UniProt Q8TE49 = target: T2, UniProt Q8TE49
T2 sequence (whole entry): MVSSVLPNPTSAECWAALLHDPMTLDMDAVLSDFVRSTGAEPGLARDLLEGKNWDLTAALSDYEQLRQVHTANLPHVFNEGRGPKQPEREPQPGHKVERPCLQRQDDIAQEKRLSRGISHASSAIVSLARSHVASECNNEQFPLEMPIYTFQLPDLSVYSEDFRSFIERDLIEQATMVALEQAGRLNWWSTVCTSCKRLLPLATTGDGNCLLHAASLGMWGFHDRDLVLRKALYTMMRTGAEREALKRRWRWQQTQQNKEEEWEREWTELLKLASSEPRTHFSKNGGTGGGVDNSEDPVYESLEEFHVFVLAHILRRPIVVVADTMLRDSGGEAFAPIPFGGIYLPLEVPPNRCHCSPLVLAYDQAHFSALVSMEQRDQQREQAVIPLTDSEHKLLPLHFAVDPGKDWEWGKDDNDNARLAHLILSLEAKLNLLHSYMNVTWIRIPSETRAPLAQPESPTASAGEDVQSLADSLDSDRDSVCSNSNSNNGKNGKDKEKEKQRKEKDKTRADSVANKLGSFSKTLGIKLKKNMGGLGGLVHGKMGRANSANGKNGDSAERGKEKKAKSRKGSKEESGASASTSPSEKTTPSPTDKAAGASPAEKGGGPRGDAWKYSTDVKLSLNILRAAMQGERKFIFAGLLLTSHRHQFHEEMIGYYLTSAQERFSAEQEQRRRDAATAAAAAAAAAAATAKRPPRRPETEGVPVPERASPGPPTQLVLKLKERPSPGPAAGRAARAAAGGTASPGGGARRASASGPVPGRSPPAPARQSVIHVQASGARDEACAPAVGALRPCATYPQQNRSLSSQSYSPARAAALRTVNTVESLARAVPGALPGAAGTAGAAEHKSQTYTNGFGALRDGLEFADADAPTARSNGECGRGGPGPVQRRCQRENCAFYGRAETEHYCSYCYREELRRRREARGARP
Outline: as §1

UniProt Q9P2H5 = target: T3, UniProt Q9P2H5
T3 sequence (whole entry): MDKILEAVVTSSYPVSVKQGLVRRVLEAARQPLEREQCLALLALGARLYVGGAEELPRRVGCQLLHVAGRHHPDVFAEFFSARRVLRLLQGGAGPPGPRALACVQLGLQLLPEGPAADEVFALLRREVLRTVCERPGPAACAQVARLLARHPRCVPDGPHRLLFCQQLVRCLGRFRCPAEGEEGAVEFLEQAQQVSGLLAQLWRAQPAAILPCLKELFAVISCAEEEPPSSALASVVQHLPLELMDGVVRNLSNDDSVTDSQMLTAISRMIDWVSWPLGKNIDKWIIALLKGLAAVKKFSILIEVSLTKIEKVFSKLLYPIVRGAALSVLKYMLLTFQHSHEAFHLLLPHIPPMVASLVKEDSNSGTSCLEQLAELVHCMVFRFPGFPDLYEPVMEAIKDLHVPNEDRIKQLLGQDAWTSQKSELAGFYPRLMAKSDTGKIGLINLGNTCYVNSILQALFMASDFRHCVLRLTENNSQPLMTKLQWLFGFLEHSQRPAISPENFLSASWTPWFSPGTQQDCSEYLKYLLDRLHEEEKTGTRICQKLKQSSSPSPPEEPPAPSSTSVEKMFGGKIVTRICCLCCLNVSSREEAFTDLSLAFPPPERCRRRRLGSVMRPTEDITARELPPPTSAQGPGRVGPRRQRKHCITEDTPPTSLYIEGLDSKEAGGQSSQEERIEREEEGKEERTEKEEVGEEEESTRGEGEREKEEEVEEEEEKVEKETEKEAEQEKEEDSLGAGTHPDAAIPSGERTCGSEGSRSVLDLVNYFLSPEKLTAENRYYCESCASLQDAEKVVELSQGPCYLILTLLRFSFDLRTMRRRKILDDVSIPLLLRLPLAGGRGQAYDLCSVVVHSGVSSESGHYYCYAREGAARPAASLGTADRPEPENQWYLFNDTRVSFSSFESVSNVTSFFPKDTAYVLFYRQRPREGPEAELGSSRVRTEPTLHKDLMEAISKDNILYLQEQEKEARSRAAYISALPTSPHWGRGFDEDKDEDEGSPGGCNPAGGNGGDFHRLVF
Outline: as §1

UniProt Q9UGI0 = target: T4, UniProt Q9UGI0
T4 sequence (whole entry): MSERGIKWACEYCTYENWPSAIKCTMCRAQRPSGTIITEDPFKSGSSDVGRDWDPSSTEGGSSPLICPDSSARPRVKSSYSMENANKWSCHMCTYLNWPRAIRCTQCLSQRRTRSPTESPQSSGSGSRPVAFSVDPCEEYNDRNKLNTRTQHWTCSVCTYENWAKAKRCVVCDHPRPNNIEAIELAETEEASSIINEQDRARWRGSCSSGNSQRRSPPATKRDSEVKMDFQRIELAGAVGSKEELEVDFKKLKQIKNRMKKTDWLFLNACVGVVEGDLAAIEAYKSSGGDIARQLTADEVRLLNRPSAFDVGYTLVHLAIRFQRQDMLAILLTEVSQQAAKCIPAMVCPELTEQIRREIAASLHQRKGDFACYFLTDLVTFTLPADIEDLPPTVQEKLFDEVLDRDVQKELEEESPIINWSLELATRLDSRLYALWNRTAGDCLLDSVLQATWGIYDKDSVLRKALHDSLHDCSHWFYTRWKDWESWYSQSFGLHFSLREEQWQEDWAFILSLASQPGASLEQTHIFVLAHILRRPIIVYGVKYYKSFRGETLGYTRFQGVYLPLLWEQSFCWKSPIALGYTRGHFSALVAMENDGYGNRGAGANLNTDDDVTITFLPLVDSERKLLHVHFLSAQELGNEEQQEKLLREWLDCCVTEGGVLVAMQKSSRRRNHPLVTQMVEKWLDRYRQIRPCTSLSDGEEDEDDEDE
Outline: as §1

YOD1 = target: T5, YOD1 (UniProt Q5VVQ6)
T5 sequence (whole entry): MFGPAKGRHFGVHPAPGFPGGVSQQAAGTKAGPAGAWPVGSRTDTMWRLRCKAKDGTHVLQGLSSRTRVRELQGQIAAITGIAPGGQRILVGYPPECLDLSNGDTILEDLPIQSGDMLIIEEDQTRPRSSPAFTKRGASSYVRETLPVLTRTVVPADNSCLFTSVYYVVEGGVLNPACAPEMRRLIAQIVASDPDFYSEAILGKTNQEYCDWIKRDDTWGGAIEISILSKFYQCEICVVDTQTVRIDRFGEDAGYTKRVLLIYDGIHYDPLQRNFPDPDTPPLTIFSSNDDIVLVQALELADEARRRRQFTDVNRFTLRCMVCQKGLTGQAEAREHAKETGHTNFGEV
Outline: as §1

Measured: log2 ratio of Biotin-Ahx-Ub-VS probe labelling

NS(=O)(=O)c1ccc(Cl)c(NC(=O)CCl)c1
inactive: USP9X -0.31 | UniProt O00487 -0.0819 | UniProt O00507 -0.168 | UniProt P51784 0.0886 | UniProt Q5T2D3 -0.424 | UniProt Q9P2H5 -0.0565 | UniProt Q9UGI0 -0.791 | YOD1 -0.361
active: UniProt Q8TE49 -1.53
